Usually AC50 stands for the concentration at which the activity in the assay is half-maximal.

Structures are written as SMILES. Active and inactive are the calls of the source. Rule for the calls: active = hit-call score of the fitted dose curve at least 0.9, where 1 is the maximum; inactive = score below 0.9.

In PubChem BioAssay (EPA / NIEHS) one finds outcome and AC50 data, which are given here for four compounds.

What all share (conditions): mRNA level, 48 h; actives raise or lower the signal
Read-out in experiment [1]: Peroxisomal acyl-coenzyme A oxidase 1 (ACOX1) gene, ACOX1 (gene 51)
In words: LTEA_HepaRG_ACOX1: Life Technologies and Expression Analysis (LTEA) Assay for Peroxisomal acyl-coenzyme A oxidase 1 (ACOX1) gene using HepaRG (AID 2283467). The procedure, abridged:
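Measured by qRT-PCR against three housekeeping genes: ACOX1 transcript change in human HepaRG cells after 48 h dosing. Concentrations ran up to 100 uM in half-log steps. Curves were fitted bidirectionally relative to 0.5% DMSO.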

Read-out in experiment [2]: Alkaline Phosphatase, Placental (ALPP) gene, ALPP (gene 250)
The experiment can be described thus: LTEA_HepaRG_ALPP: Life Technologies and Expression Analysis (LTEA) Assay for Alkaline Phosphatase, Placental (ALPP) gene using HepaRG (AID 2283468).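 For AC50: differentiated human HepaRG liver cells in serum-free induction medium.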 The procedure, abridged: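 qRT-PCR readout of ALPP mRNA (Fluidigm TaqMan), normalized to ACTB/GAPDH/POLR2A, after 48 h chemical exposure of HepaRG cells; 8-point half-log series, top 100 uM, 0.5% DMSO vehicle. Bidirectional curve fit versus DMSO baseline.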

Read-out in experiment [3]: Bcl-2 (BAD) gene, BAD (gene 572)
The experiment can be described thus: LTEA_HepaRG_BAD: Life Technologies and Expression Analysis (LTEA) Assay for Bcl-2 (BAD) gene using HepaRG (AID 2283469). Put shortly:
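BAD transcript change, measured by qRT-PCR against three housekeeping genes and fitted in both directions relative to 0.5% DMSO, after 48 h chemical treatment of human HepaRG liver cells at concentrations up to 100 uM.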

Read-out in experiment [4]: Bcl-2 (BAX) gene, BAX (gene 581)
The experiment can be described thus: LTEA_HepaRG_BAX: Life Technologies and Expression Analysis (LTEA) Assay for Bcl-2 (BAX) gene using HepaRG (AID 2283470). The procedure, abridged:
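HepaRG (human liver), 48 h exposure, duplicate wells. 8-pt curve, half-log from 100 uM, 0.5% DMSO. BAX transcript by TaqMan qRT-PCR; ACTB/GAPDH/POLR2A normalization; gain or loss vs DMSO baseline.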

Read-out in experiment [5]: adenosine kinase (ADK) gene, ADK (gene 132)
The experiment can be described thus: LTEA_HepaRG_ADK: Life Technologies and Expression Analysis (LTEA) Assay for adenosine kinase (ADK) gene using HepaRG (AID 2283471). Put shortly:
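Read-out is ADK transcript level measured by qRT-PCR and normalised to three housekeeping genes. Cells are human HepaRG, dosed for 48 h at up to 100 uM in 0.5% DMSO. Gain or loss of signal is fitted against DMSO controls.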

Read-out in experiment [6]: Alpha-fetoprotein (AFP) gene, AFP (gene 174)
In words: LTEA_HepaRG_AFP: Life Technologies and Expression Analysis (LTEA) Assay for Alpha-fetoprotein (AFP) gene using HepaRG (AID 2283472). The procedure, abridged: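 HepaRG, single lot; 48 h post-plating -> serum-free induction medium; cpd 8-pt, 100 uM top, half-log, 0.5% DMSO, duplicate, 48 h. RNA -> qRT-PCR AFP, norm ACTB/GAPDH/POLR2A. Bidirectional fit vs DMSO.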

Read-out in the next experiment: BCL2L11 (gene 10018)
In words: LTEA_HepaRG_BCL2L11: Life Technologies and Expression Analysis (LTEA) Assay for Bcl-2 (BCL2L11) gene using HepaRG (AID 2283473). The procedure, abridged:
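HepaRG, 48 h exposure, 8-pt half-log series from 100 uM in 0.5% DMSO, duplicates; qRT-PCR (Fluidigm TaqMan) for BCL2L11, housekeeping-normalized; bidirectional curve fit relative to DMSO baseline.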

Read-out in experiment [7]: Apolipoprotein A-V (APOA5) gene, APOA5 (gene 116519)
In words: LTEA_HepaRG_APOA5: Life Technologies and Expression Analysis (LTEA) Assay for Apolipoprotein A-V (APOA5) gene using HepaRG (AID 2283474). Put shortly: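 HepaRG, 48 h chemical exposure in serum-free induction medium, 8-pt half-log series (top 100 uM), 0.5% DMSO vehicle, duplicates. Readout: APOA5 mRNA by qRT-PCR, housekeeping-normalized; bidirectional fit vs DMSO baseline.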

Read-out in experiment [8]: Apoptosis regulator Bcl-2 (Homo sapiens) (UniProt P10415)
The experiment can be described thus: LTEA_HepaRG_BCL2: Life Technologies and Expression Analysis (LTEA) Assay for Bcl-2 gene using HepaRG (AID 2283475). Put shortly: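 HepaRG, plated 48 h then switched to serum-free induction medium; dosed 48 h, 8 conc. (max 100 uM, half-log steps), duplicate, 0.5% DMSO. Lysis in RLT, RNA isolated, TaqMan qRT-PCR for BCL2; ACTB/GAPDH/POLR2A normalisation; bidirectional fit vs DMSO.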

Read-out in experiment [9]: Bcl-2 (BID) gene, BID (gene 637)
In words: LTEA_HepaRG_BID: Life Technologies and Expression Analysis (LTEA) Assay for Bcl-2 (BID) gene using HepaRG (AID 2283476). The procedure, abridged: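 Transcript levels of BID, measured by qRT-PCR and normalized to three housekeeping genes, were fitted bidirectionally against DMSO controls. Cells were HepaRG, dosed 48 h at up to 100 uM.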

Read-out in the next experiment: Caspase-3 (Homo sapiens) (UniProt P42574)
In words: LTEA_HepaRG_CASP3: Life Technologies and Expression Analysis (LTEA) Assay for cysteine-aspartic acid protease (CASP3) using HepaRG (AID 2283477). Put shortly:
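HepaRG, 48 h exposure, 8 conc. (top 100 uM, half-log steps, duplicate), 0.5% DMSO vehicle; qRT-PCR of CASP3 transcript, housekeeping-normalised (ACTB/GAPDH/POLR2A); bidirectional curve fit vs DMSO baseline.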

Read-out in experiment [10]: cysteine-aspartic acid protease (CASP8), CASP8 (gene 841)
The experiment can be described thus: LTEA_HepaRG_CASP8: Life Technologies and Expression Analysis (LTEA) Assay for cysteine-aspartic acid protease (CASP8) using HepaRG (AID 2283480). The procedure, abridged:
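HepaRG, 48 h exposure, duplicate wells; 8 conc, half-log from 100 uM, 0.5% DMSO. Serum-free induction medium. CASP8 mRNA by TaqMan qRT-PCR, norm. ACTB/GAPDH/POLR2A; gain/loss fitted vs DMSO.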

Read-out in experiment [11]: Cytochrome P450 (CYP24A1), CYP24A1 (gene 1591)
In words: LTEA_HepaRG_CYP24A1: Life Technologies and Expression Analysis (LTEA) Assay for Cytochrome P450 (CYP24A1) using HepaRG (AID 2283478). Put shortly: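 qRT-PCR read-out: CYP24A1 transcript levels normalized to three housekeeping genes, bidirectional curve fits against 0.5% DMSO baseline. Human HepaRG cells treated 48 h with chemicals at eight concentrations from 100 uM in half-log steps.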

Read-out in experiment [12]: Cytochrome P450 2C19 (Homo sapiens) (UniProt P33261)
The experiment can be described thus: LTEA_HepaRG_CYP2C19: Life Technologies and Expression Analysis (LTEA) Assay for CYP2C19 using HepaRG (AID 2283482). Put shortly:
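HepaRG, 48 h chemical exposure, 8-pt half-log series from 100 uM in 0.5% DMSO, duplicates. Readout: CYP2C19 mRNA by TaqMan qRT-PCR, housekeeping-normalized. Bidirectional fit vs DMSO baseline; phenobarbital 1mM as induction control.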

Read-out in the next experiment: CYP2C8 (gene 1558)
In words: LTEA_HepaRG_CYP2C8: Life Technologies and Expression Analysis (LTEA) Assay for CYP2C8 using HepaRG (AID 2283483). Put shortly: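 CYP2C8 mRNA induction or loss, by qRT-PCR normalized to ACTB/GAPDH/POLR2A, is read in HepaRG cells after 48 h treatment. Concentrations run from 100 uM down in half-log dilutions, with 0.5% DMSO as vehicle and baseline.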

Read-out in the next experiment: CYP2C9 (gene 1559)
In words: LTEA_HepaRG_CYP2C9: Life Technologies and Expression Analysis (LTEA) Assay for CYP2C9 using HepaRG (AID 2283484). The procedure, abridged:
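Cells plated 48 h, switched to serum-free induction medium, then treated in duplicate for 48 h at eight concentrations (max 100 uM, 0.5% DMSO). RNA then analysed by qRT-PCR for CYP2C9; curves fitted in both directions relative to DMSO.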

Read-out in a further experiment: CYP2E1 (gene 1571)
The experiment can be described thus: LTEA_HepaRG_CYP2E1: Life Technologies and Expression Analysis (LTEA) Assay for CYP2E1 using HepaRG (AID 2283485). Put shortly:
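Human liver line HepaRG, plated 48 h, then serum-free induction medium + chemical x 48 h; 8-pt CRC from 100 uM, half-log, 0.5% DMSO, n=2. Readout: CYP2E1 mRNA qRT-PCR vs ACTB/GAPDH/POLR2A; bidirectional fit vs DMSO.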

Read-out in the next experiment: CYP4A11 (gene 1579)
The experiment can be described thus: LTEA_HepaRG_CYP4A11: Life Technologies and Expression Analysis (LTEA) Assay for CYP4A11 using HepaRG (AID 2283486). Put shortly:
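CYP4A11 transcript levels were quantified by TaqMan qRT-PCR after HepaRG human liver cells were treated for 48 hours with test chemicals (top 100 uM, half-log dilutions, 0.5% DMSO). Gain or loss of signal was fitted relative to DMSO.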

Read-out in experiment [13]: Cytochrome P450 (CYP2B6), CYP2B6 (gene 1555)
The experiment can be described thus: LTEA_HepaRG_CYP2B6: Life Technologies and Expression Analysis (LTEA) Assay for Cytochrome P450 (CYP2B6) using HepaRG (AID 2283481). The procedure, abridged:
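Read-out is CYP2B6 mRNA by TaqMan qRT-PCR, normalized to three housekeeping genes and fitted bidirectionally against 0.5% DMSO baseline. Human HepaRG cells received test chemicals for 48 h, top concentration 100 uM, half-log dilutions.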

Chain of Apoptosis regulator Bcl-2 (Homo sapiens) (P10415 whole entry, looked up): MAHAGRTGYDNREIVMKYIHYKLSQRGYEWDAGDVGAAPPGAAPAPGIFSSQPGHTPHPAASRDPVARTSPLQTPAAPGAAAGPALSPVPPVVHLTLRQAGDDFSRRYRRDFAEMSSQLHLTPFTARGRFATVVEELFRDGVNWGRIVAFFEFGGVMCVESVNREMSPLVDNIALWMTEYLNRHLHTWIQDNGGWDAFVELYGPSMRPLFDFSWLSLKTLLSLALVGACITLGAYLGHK
Chain of Caspase-3 (Homo sapiens) (P42574 whole entry, looked up): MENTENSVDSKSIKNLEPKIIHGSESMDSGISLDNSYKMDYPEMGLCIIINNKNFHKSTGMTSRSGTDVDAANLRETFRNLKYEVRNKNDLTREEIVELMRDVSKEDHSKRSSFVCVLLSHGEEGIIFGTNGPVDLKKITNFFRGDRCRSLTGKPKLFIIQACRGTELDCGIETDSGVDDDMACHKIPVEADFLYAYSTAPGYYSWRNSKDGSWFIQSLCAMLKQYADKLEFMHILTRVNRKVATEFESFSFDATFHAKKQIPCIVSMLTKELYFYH
Chain of Cytochrome P450 2C19 (Homo sapiens) (P33261 whole entry, looked up): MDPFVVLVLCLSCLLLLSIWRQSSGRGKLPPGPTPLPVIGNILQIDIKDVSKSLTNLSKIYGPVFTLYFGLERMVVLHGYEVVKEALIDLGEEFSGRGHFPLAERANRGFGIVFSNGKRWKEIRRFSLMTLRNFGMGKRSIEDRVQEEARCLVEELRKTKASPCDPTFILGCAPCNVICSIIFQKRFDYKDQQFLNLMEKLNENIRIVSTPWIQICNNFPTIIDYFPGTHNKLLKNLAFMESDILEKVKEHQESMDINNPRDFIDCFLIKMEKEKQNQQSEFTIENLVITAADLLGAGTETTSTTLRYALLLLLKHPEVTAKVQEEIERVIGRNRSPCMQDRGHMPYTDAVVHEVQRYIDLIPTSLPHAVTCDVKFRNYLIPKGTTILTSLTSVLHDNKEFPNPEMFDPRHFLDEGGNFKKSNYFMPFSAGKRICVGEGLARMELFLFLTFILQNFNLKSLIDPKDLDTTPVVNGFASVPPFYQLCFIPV

As for `CC(=O)[C@@]1(O)CC[C@H]2[C@@H]3CCC4=CC(=O)CC[C@]4(C)[C@H]3CC[C@@]21C`, the result (in experiment [1]; in [2]; in [3]; in experiment [4]; in [5]; with BCL2L11 (gene 10018)) was inactive. Besides, the compound was called inactive (in [7]; in experiment [8]; in experiment [9]; in the experiment with Caspase-3 (Homo sapiens); in experiment [10]). Further, the half-maximal activity concentration (AC50) in experiment [6] is 50 µM (active).
`O=Cc1ccccc1C=O`: the compound was classed as inactive in [1], in experiment [2], in experiment [3], in [4], in [5] and in [6]. The compound was called inactive (in the experiment with BCL2L11 (gene 10018); in experiment [7]; in experiment [8]; in experiment [9]; in the experiment with Caspase-3 (Homo sapiens); in [11]). In addition, the result (in [10]; in experiment [12]; with CYP2C8 (gene 1558); with CYP2C9 (gene 1559); with CYP2E1 (gene 1571); with CYP4A11 (gene 1579)) was inactive.
Consider `CC(=O)S[C@H](C(=O)N[C@H]1Cc2ccccc2[C@H]2CCC[C@@H](C(=O)O)N2C1=O)C(C)C`, for which the outcome in experiment [1], in [2], in [3], in experiment [4], in [5] and in experiment [6] was inactive. Also, the compound was called inactive (in the experiment with BCL2L11 (gene 10018); in experiment [7]; in [8]; in [9]; in the experiment with Caspase-3 (Homo sapiens); in experiment [11]). Also, the call (in experiment [10]; in [12]; in the experiment with CYP2C8 (gene 1558); with CYP2C9 (gene 1559); with CYP4A11 (gene 1579)) was inactive.
As for `Cc1c(C)c2c(c(C)c1O)CCC(C)(COc1ccc(CC3SC(=O)NC3=O)cc1)O2` (stereo not given), the half-maximal activity concentration (AC50) in [1] was 97.6 µM (active); in experiment [2] it was 15.8 µM (active); in experiment [4] it was 29.6 µM (active); in [6], 25 µM (active); with BCL2L11 (gene 10018), 90.1 µM (active); in experiment [13], 26.4 µM (active). The AC50 with CYP2E1 (gene 1571) was 25.6 µM (active); with CYP4A11 (gene 1579), 27.5 µM (active). Also, the compound was classed as inactive (in experiment [3]; in experiment [5]; in experiment [7]; in experiment [8]; in [9]; with Caspase-3 (Homo sapiens)). Besides, the compound was classed as inactive (in experiment [11]; in experiment [10]; with CYP2C8 (gene 1558); with CYP2C9 (gene 1559)).
